# Assay results from PubChem BioAssay AID2284377 (EPA ToxCast).
# Results filed as inconclusive are left out. Calls of active or inactive are those of the source. The calls were made as follows: active = hit-call score of the fitted dose curve at least 0.9, where 1 is the maximum; inconclusive = response in the unintended direction; inactive = score below 0.9.
# Target: Estrogen receptor (Homo sapiens) (UniProt P03372)
# Assay: ERF_TW_NR_COA_hESR1: Eurofins (ERF) Nuclear Receptor (NR) Functional Coactivator Assay for human Estrogen Receptor alpha (ERa) Agonism
# Experimental: ERF_TW_NR_COA_hESR1 is a biochemical, single-readout assay that uses extracted gene-proteins in a cell-free assay. Measurements were taken 0.16 hours after chemical dosing in a 96-well plate. See ERalpha Human Estrogen NHR Functional Agonist Coactivator Assay, Panlabs.ERF_TW_NR_COA_hESR1 is an assay component calculated from the ERF_TW_NR_COA_hESR1 assay. It is designed to measure FRET using a type of binding reporter as detected by fluorescence intensity of estriol with fluorimetry technology.Data from the assay component ERF_TW_NR_COA_hESR1 was analyzed at the assay endpoint, ERF_TW_NR_COA_hESR1, in the positive analysis fitting direction relative to DMSO as the negative control and baseline of activity. Using a type of binding reporter, gain-of-signal activity can be used to understand changes in binding as they relate to gene ESR1. To generalize the intended target to other relatable targets, this assay endpoint is annotated to the nuclear receptor intended target family, where the subfamily is steroid.
# Test compound and/or vehicle is incubated with the 7 nM estrogen receptor alpha (ERalpha)-LBD and coactivator peptide for 10 minutes at RT. Determination of the amount of complex formed is read spectrofluorimetrically at 520 nm/490 nm. Test compound-induced increase fluorescence by 50 percent or more (>/=50%) relative to the 1 uM Estriol response indicates possible ERalpha receptor agonist activity.
# Sequence of Estrogen receptor (Homo sapiens) (P03372 whole entry, looked up): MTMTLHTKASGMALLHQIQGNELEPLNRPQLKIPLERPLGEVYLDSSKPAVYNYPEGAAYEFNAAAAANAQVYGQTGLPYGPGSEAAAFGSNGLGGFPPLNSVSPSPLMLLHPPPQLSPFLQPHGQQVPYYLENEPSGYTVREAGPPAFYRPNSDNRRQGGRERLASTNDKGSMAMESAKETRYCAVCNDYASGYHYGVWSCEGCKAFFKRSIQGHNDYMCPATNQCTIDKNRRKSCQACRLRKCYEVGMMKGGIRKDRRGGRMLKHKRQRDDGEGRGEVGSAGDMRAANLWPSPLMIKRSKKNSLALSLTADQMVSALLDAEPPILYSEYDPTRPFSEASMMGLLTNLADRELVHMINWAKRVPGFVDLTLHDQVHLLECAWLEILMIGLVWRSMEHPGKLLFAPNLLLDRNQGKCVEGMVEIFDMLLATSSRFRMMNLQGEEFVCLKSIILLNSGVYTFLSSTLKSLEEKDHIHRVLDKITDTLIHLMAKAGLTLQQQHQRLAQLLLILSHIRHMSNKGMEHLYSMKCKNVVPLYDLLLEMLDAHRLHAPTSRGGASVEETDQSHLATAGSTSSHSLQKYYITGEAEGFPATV
Structure (SMILES),outcome,AC50
FC(F)(I)C(F)(F)C(F)(F)C(F)(F)I,inactive,–
NC(=O)C(F)(F)C(F)(F)C(F)(F)C(F)(F)C(F)(F)C(F)(F)C(F)(F)F,inactive,–
OCCCC(F)(F)C(F)(F)C(F)(F)C(F)(F)C(F)(F)C(F)(F)C(F)(F)F,–,43.3 µM (active)
C=CC(=O)OCC(F)(F)C(F)(F)C(F)(F)C(F)(F)C(F)(F)C(F)(F)C(F)(F)C(F)F,–,37.5 µM (active)
N=C(N)C(F)(F)C(F)(F)C(F)(F)C(F)(F)C(F)(F)C(F)(F)C(F)(F)F,inactive,–
FC(F)(I)C(F)(F)C(F)(F)C(F)(F)C(F)(F)C(F)(F)I,–,7.81 µM (active)
OCCC(F)(F)C(F)(F)C(F)(F)C(F)(F)C(F)(F)C(F)(F)C(F)(F)C(F)(F)F,inactive,–
OCC(F)(F)C(F)(F)C(F)(F)C(F)(F)C(F)(F)C(F)(F)C(F)(F)C(F)(F)CO,–,0.467 µM (active)
OCC(F)(F)C(F)(F)C(F)(F)C(F)(F)C(F)(F)C(F)(F)CO,–,1.53 µM (active)
O=C(CC(=O)C(F)(F)C(F)(F)C(F)(F)F)c1cccs1,inactive,–
FC(F)(F)C(F)(F)C(F)(F)C(F)(F)C(F)(F)C(F)(F)I,–,4.11 µM (active)
O=P(O)(O)OCCC(F)(F)C(F)(F)C(F)(F)C(F)(F)C(F)(F)C(F)(F)F,–,9.12 µM (active)
OCCC(F)(F)C(F)(F)C(F)(F)C(F)(F)C(F)(F)C(F)(F)F,–,50.2 µM (active)
